# From PubChem BioAssay AID1508637 (National Center for Advancing Translational Sciences (NCATS), 2021)
# Inconclusive results are not listed. Calls of active or inactive are those of the source. Calls follow the shape of the dose curve; as a rule, active = well fitted inhibition curve with a large enough effect; inconclusive = small, poorly fitted or top-dose-only effect; inactive = flat fitted curve, though single readings scatter.
# Assay: qHTS for characterization and localization of zebrafish homologs of the human ABCB1 multidrug transporter: empty vector transfected cells
# Settings: empty vector transfected control cells, CellTiter-Glo luminescence viability, 72 h; series mostly up to 46.1 µM
# Outline: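 About 90 known P-gp substrates were titrated onto four cell lines: vector control, MDR-19 (human P-gp) and zebrafish Abcb4 or Abcb5 transfectants. After 72 h, ATP luminescence (CellTiter-Glo) gave curves; cytotoxic required AC50 < 10 uM, >50% response and inhibitory curve class.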
row,Compound,Potency
1,COc1cc(C(=O)NC2CCN(C)CC2)ccc1Nc1ncc2c(n1)N(C1CCCC1)CC(F)(F)C(=O)N2C,41.8 nM (active)
2,CO[C@H]1/C=C/C=C/C=C/C[C@H](OC(=O)[C@@H](C)NC(=O)C2CCCCC2)[C@H](C)[C@@H](O)/C(C)=C/CCc2cc(O)cc(c2)NC(=O)C1,277 nM (active)
3,Oc1ccc(-c2ccc(-c3cc(Nc4cccc(CNC5CC5)c4)n[nH]3)cc2)c(O)c1,2960 nM (active)
4,CN(C)c1ccc(C(=C2C=CC(=[N+](C)C)C=C2)c2ccc(N(C)C)cc2)cc1,590 nM (active)
5,C=CCNC1=C2CC(C)CC(OC)C(O)C(C)/C=C(\C)C(OC(N)=O)C(OC)/C=C/C=C(\C)C(=O)NC(=CC1=O)C2=O (configuration not stated),1480 nM (active)
6,CN(C)C/C=C/C(=O)Nc1cccc(C(=O)Nc2ccc(Nc3nccc(-c4cccnc4)n3)cc2)c1,18700 nM (active)
7,COC[C@H](NC(=O)c1cnc(C)s1)C(=O)N[C@@H](COC)C(=O)N[C@@H](Cc1ccccc1)C(=O)[C@@]1(C)CO1,166 nM (active)
8,CCCCc1nc2cc(C=CC(=O)NO)ccc2n1CCN(CC)CC,3320 nM (active)
9,CN(C)C1CCN(C(=O)c2ccc(NC(=O)Nc3nc(N4CCOCC4)nc(N4CCOCC4)n3)cc2)CC1,469 nM (active)
10,CCS(=O)(=O)c1cccc(-c2cc(C(=O)NC3CCN(C)CC3)c(C)c3[nH]c4ncc(C)cc4c23)c1,2350 nM (active)
11,C/C=C1/NC(=O)C2CSSCCC=CC(CC(=O)NC(C(C)C)C(=O)N2)OC(=O)C(C(C)C)NC1=O (configuration not stated),52.6 nM (active)
12,CCN(CC)Cc1ccc(C(=O)N(CCc2ccccc2OC)[C@@H]2CCNC2)cc1,inactive
13,CC[C@@]1([C@@H]2O[C@@H]([C@H]3O[C@@](O)(CO)[C@H](C)C[C@@H]3C)C[C@@H]2C)CC[C@H]([C@]2(C)CC[C@]3(C[C@H](O)[C@@H](C)[C@@H]([C@@H](C)[C@@H](OC)[C@H](C)C(=O)O)O3)O2)O1,148 nM (active)
14,CCC(C)C(=O)OC1CC(O)C23C4OCC5(C(O)CC2C1(C)C(O)O4)C3C(=O)C(O)C1(C)C(O)(c2ccoc2)CC2OC251 (configuration not stated),1100 nM (active)
15,COc1ccc(CC2C(=O)NC(C)C(=O)N(C)C3Cc4ccc(cc4)Oc4cc(ccc4OC4OC(CO)C(O)C(O)C4O)CC(C(=O)NC(C)C(=O)NC(C)C(=O)N2C)N(C)C3=O)cc1 (configuration not stated),88.8 nM (active)
16,Cc1[nH]c2ccccc2c1CCNCc1ccc(/C=C/C(=O)NO)cc1,235 nM (active)
17,CCn1c(-c2nonc2N)nc2c(C#CC(C)(C)O)ncc(OC[C@H]3CCCNC3)c21,1180 nM (active)
